Results on 93 compounds are retold here after PubChem BioAssay AID588850 (Sanford-Burnham Center for Chemical Genomics, 2011).

The inhibition is the relative decrease from the control value, in per cent.

“And” between values parts separate entries of the source, which are not always exact repeats. Identical values can stand only once. In all, about 360,000 compounds went through this assay and about 3,100 (0.86%) were called active. This is one part of a sample in which actives are shown more often than they occur. Unmarked numbers belong to inactive results.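 The calls were made as follows: active = at least 50% inhibition at 5 µM, scaled per plate between neutral and stimulator controls; inactive = the rest.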

A short description of this assay: inhibitors of PAF-induced NF-kB signaling, primary screen, cell-based, GFP fluorescence, uHTS (AID 588850).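 Also: PAF is a Pseudomonas aeruginosa culture filtrate used as stimulus; plate controls were PAF-stimulated DMSO wells for no effect and unstimulated DMSO wells for full effect.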 The settings on record: KKLEB NF-kB-GFP reporter, GFP fluorescence overnight, at 5 µM, stronger effect = higher value.
Turning to `O=C(c1cccnc1)N(Cc1ccccc1)C(=O)c1cccnc1`, the inhibition is 11.6%.
Then `Cc1cccc(-n2ncc(Cl)c(Cl)c2=O)c1`, with 85.5% (active).
For `CCCN(c1ccc(C(C)C)cc1)S(=O)(=O)c1c(C)[nH]c(=O)[nH]c1=O`, the inhibition was -4.9%.
Then `Cc1ccc([C@H]2C[C@H](O)[C@@H](n3cc(COC(=O)c4ccccc4)nn3)CN2C(=O)C2CCCCC2)cc1`, with 1.3%; and `CC(C(=O)N1CCc2ccccc21)N(C)CC(=O)Nc1ccc(F)cc1` (stereo not drawn), with -12%; and `Cc1cc2c3ccccc3[nH]c(=O)n2n1`, with -16.8%.
The value for `O=C(Nc1ccc(Cl)cc1)Nc1nnc(/C=C/c2ccccc2)s1` was 51.2% (active); that for `COc1ccc(N(C)C(=O)CCS(=O)(=O)c2cccc3nsnc23)cc1` was -4%; that for `C=C(C)CNC(=O)c1ccc(OC2CCN(C(=O)COC)CC2)cc1` was 13.1%.
The value for `CCOC(=O)CN1C(=O)C(O)(CC(=O)c2ccccn2)c2ccccc21` (stereo not drawn) was 13%; that for `COc1ccc2[nH]c(=O)c(CN(Cc3cccnc3)S(=O)(=O)c3ccccc3F)cc2c1` was 82.1% (active); that for `O=C(/C=C/Sc1ncn[nH]1)c1ccc(Cl)cc1` was 42.7%.
With `O=C1CCC(C(=O)N2CCN(c3ccccc3Cl)CC2)CN1CC1CCCCC1` (stereo not drawn), the inhibition was 25%.
As to `COc1ccc2c(c1OC)C(=O)OC2Nc1nc(-c2ccccc2)cs1` (stereo not drawn), the inhibition is 88.8% (active).
With `O=C(Cc1ncc(C(F)(F)F)cc1Cl)Nc1cccc(Br)c1`, the inhibition is 7.6%.
`Cc1cccc(NC(=O)c2nc(S(=O)(=O)Cc3ccccc3)ncc2Cl)c1`: the inhibition was 89.1% (active).
On to `CC1(C(=O)NS(=O)(=O)c2ccccc2)CCN1C(=O)C/C=C/c1ccccc1` (stereo not drawn), for which the inhibition is 0.3%.
Then `Cc1ccsc1C(=O)NC1CCCCC1C` (stereo not drawn), with 6.2%; and `COCCNC(=O)c1ccc2c(c1)ncn2-c1ccc(C)c(Cl)c1`, with -3.6%.
The value for `CCOc1ccc(S(=O)(=O)NCCC(=O)NNC(=O)c2ccc(F)cc2)cc1` was 9.6%.
With `O=C(C1CCCO1)N1CCN(C(=S)NC2CC2)CC1` (stereo not drawn), the inhibition is 3.7%.
The value for `COc1ccc(S(=O)(=O)/N=C2\C=C(NS(=O)(=O)c3ccccc3)C(=O)c3ccccc32)cc1` was 45%; that for `COc1ccccc1/C=C/C=N/n1c(-c2ccc(Cl)cc2Cl)n[nH]c1=S` was 1.4%; that for `CCOC(=O)CSc1ccccn1` was -2.8%.
Then `COc1ccc(CNC(=O)/C(C#N)=C/c2cccc(OC)c2OC)cc1`, with 59.3% (active); and `COc1ccc(CCNC(=O)Nc2ccc3c(c2)c(=O)n(C)n3C)cc1OC`, with 14.5%.
Then `S=c1[nH]c2ccccc2c2ccccc12`, with -8.9%; and `COc1ccc(C(C(=O)NCc2ccccc2)N(Cc2cccs2)C(=O)c2cnccn2)cc1` (stereo not drawn), with -3.9%.
In the case of `Cc1c(C)c2ccc(OCC(=O)N3CCN(c4cccc(Cl)c4)CC3)cc2oc1=O`, the inhibition was 63.5% (active).
For the compound `C[C@]12C=CC(=O)C=C1CC[C@@H]1[C@@H]2C(=O)C[C@@]2(C)[C@H]1CC[C@]2(O)C(=O)CO`, the inhibition was 21.5% and 6.7%.
`CC(C)NS(=O)(=O)c1ccc(CCC(=O)N2CCOCC2)cc1`: the inhibition was 5%.
The value for `O=C(Nc1cccnc1)c1noc2c1CCCCC2` was -3.7%; that for `O=C(Nc1cccc2ccccc12)NC1CC1` was -3.5%; that for `Cc1ccc(S(=O)(=O)Nc2ccc(F)c(S(=O)(=O)N3CCOCC3)c2)cc1` was -4.8%.
Regarding `O=c1[nH]c(/C=C/c2cccc(Br)c2)nc2ccccc12`, the inhibition is 20.4%.
As to `Cc1cccc(N(C(=O)Cc2cccs2)C(C(=O)NCc2ccco2)c2ccncc2)c1` (stereo not drawn), the inhibition was -3.5%.
Then `N#CC1(C#N)C(C(=O)C23CC4CC(CC(C4)C2)C3)C12CCOCC2` (stereo not drawn), with 12.2%.
The value for `COCCCNc1ccn2nc(-c3ccc(CC(C)C)cc3)cc2n1` was -77.9%.
On to `Cc1ccc([C@H]2C[C@H](O)[C@@H](n3cc(COC(=O)c4ccccc4)nn3)CN2CC2CCCCC2)cc1`, for which the inhibition was 58.5% (active).
Then `COc1ccc(NC(=O)C2Cc3c(-c4ccc5c(c4)OCO5)ccnc3O2)cn1` (stereo not drawn), with 15.9%.
Then `CC1C(=O)N(Cc2cn(Cc3ccco3)nn2)CCS(=O)(=O)N1Cc1ccc(-c2cccc(CO)c2)cc1` (stereo not drawn), with 3.2%; and `COc1cccc(OC)c1C(=O)Nc1ccc(Cc2ccncc2)cc1`, with -1.5%; and `COc1ccc(/C=C/C(=O)NC(=S)NN2CCCCC2c2cccnc2)cc1` (stereo not drawn), with -13%.
Then `CCOC(=O)N1CCC(Nc2c(NCCCN3CCN(c4ccc(OC)cc4)CC3)c(=O)c2=O)CC1`, with -6.5%; and `C#CCN(C[C@@H]1[C@@H](OC(=O)NC2CC2)[C@@H](OC(=O)NC2CC2)Cn2c(=O)ccc(=O)n21)S(=O)(=O)c1ccc(C)cc1`, with 53.2% (active).
For the compound `CCOc1c(Nc2cccc(Cl)c2)c(=O)c1=O`, the inhibition was -0.1%.
The value for `NS(=O)(=O)c1ccc(CCNC(=O)CCCn2c(SCC(=O)N3CCCC3)nc3ccsc3c2=O)cc1` was -8.6%; that for `NC(=O)c1sc2nc3c(c(-c4ccccc4)c2c1N)CCC3` was 78.3% (active); that for `COc1ccc(N2CCN(C(=O)COc3ccc4c(C)cc(=O)oc4c3)CC2)cc1` was -21.4%.
Then `Cc1cccc(NC(=O)CCN2CC(C)CC(C)C2)c1` (stereo not drawn), with 1.5%.
The value for `NNc1cccc(C=Cc2ccccc2)cc1=O` was 3.8%; that for `COc1cc(OC)cc(C(=O)N[C@H](C(=O)NNC(=O)c2ccc(Br)cc2)C(C)C)c1` was -8.2%.
Turning to `CCCCCCCCc1c(O)nc(-n2[nH]c(C)c(CCO)c2=O)[nH]c1=O`, the inhibition was 12.1%.
On to `CCS(=O)(=O)c1ccc(C(=O)NC)c(Cl)c1Cl`, for which the inhibition was 4.1%.
As to `Cc1cn(C2CC(O)C(CO)O2)c(=O)n(CCCc2ccccc2)c1=O` (stereo not drawn), the inhibition is 1.7%.
The value for `Cc1nn(C(C)C(=O)N2CCOCC2)c(=O)c2nn(-c3ccccc3)c(C)c12` (stereo not drawn) was 1.5%.
Then `CCOC(=O)C(C(=O)c1ccccc1)C(c1ccccc1)c1nccc2ccccc12` (stereo not drawn), with 50.6% (active); and `O=C(CSc1nnc(-c2ccoc2)o1)N1CCOCC1`, with -7.3%.
Then `CCn1c(SCC(=O)NC2CC2)nnc1-c1ccccc1OC`, with -0.4%.
As to `Cc1ccc(NS(=O)(=O)c2ccc3c(c2)oc(=O)n3C)c(C)c1`, the inhibition was 21.8%.
For the compound `O=C(N/N=C/c1cc(Br)c(O)c([N+](=O)[O-])c1)C(O)(c1ccccc1)c1ccccc1`, the inhibition was -3.5%.
`C=C(C)C(=O)O[C@H]1C/C(C)=C\C(=O)/C=C(\C)[C@H](O)[C@@H]2OC(=O)C(=C)[C@@H]21`: the inhibition is 74.1% (active).
With `Cc1cc2nc(-c3ccco3)c(Cc3cccc(F)c3)n2c(C)c1Br`, the inhibition is 62.5% (active).
On to `O=C(c1ccccc1)N1CCN(C(=O)c2cc3nc(-c4ccccc4)cc(C(F)(F)F)n3n2)CC1`, for which the inhibition is -4.4%.
As to `COc1cccc(/C=N/Nc2cc(C)nc(-c3ccccc3O)n2)c1O`, the inhibition is 89.8% (active).
The value for `CCOC(=O)c1sc2nc(C)nc(SCC(N)=O)c2c1C` was 11.9%; that for `O=C(CSc1nc(C2CC2)nc2ccccc12)Nc1ccc2c(c1)OCCO2` was 42.7%.
Then `C[C@@H]1C[C@@H]2O[C@H]2/C=C\C=C\C(=O)Cc2c(Cl)c(O)cc(O)c2C(=O)O1`, with 60.3% (active); and `NC(=O)COc1ccccc1C(=O)NC12CC3CC(CC(C3)C1)C2`, with 3.5%; and `CC(=O)OCC(=O)C1(O)CCC2C3CC(C)C4=CC(=O)CCC4(C)C3C(O)CC21C` (stereo not drawn), with 73% (active).
Turning to `O=S(=O)(c1cccc(C(F)(F)F)c1)N1c2ccccc2-n2cccc2C1c1cccnc1` (stereo not drawn), the inhibition was 13.5%.
In the case of `COCOCCn1cc(CN2CCS(=O)(=O)N(Cc3ccc(-c4ccccc4)cc3)C(CC(C)C)C2=O)nn1` (stereo not drawn), the inhibition was 23.5%.
For the compound `COC(=O)C1=C(C)NC2=C(C(=O)c3ccccc32)C1c1ccc(-c2ccc(C(=O)O)cc2)o1` (stereo not drawn), the inhibition was 76.6% (active).
Take `CC(=O)OCC(COC(C)=O)OC(C)=O`: the inhibition was -7.3%.
As to `CC(=NNC(N)=O)C1CC2CCC1CC2` (stereo not drawn), the inhibition is 0.5%.
As for `O=C1/C(=C\c2ccc([N+](=O)[O-])cc2)CS(=O)(=O)C/C1=C/c1ccc([N+](=O)[O-])cc1`, the inhibition is 98.2% (active).
Then `COc1ccc(-c2cc(C(=O)n3cnc4ccccc43)c3ccccc3n2)cc1`, with 5.5%.
As to `O=C(O)CSCC(=O)Nc1ccc(C(F)(F)F)cc1`, the inhibition is -2.9%.
As to `COc1ccc(NC(=O)c2sc(N3CCOCC3)nc2-c2ccccc2)c(OC)c1`, the inhibition was 9.3%.
Then `CC(=O)c1cccc(-c2cnc3c(NC=O)cc(-c4cccc(C(=O)N(C)C)c4)cn23)c1`, with 0.7%; and `COC(=O)[C@@H]1C[C@H]2CC[C@H](O)C[C@H]2N1Cc1ccc(N2CCN(C)CC2)cc1`, with 0.1%; and `O=C(CCl)Nc1cccc(CP(=O)(c2ccccc2)c2ccccc2)c1`, with 58% (active).
For `Oc1cccc2cc(-c3ccncc3)cnc12`, the inhibition is 13.6%.
For `CCOC(=O)c1c(C)[nH]c(C)c1C(=O)COC(=O)/C=C/c1cccc([N+](=O)[O-])c1`, the inhibition was -19.4%.
The value for `O=S(=O)(Nc1ccc(O)c2ccccc12)c1ccc(OC(F)(F)F)cc1` was 96% (active); that for `Cc1cccc(C)c1Cn1c(C)c(C(=O)NCc2cccc(Cl)c2)sc1=O` was 10.9%.
For the compound `C=CCNC(=S)NNc1ncnc2sc3c(c12)CC(C)(C)OC3`, the inhibition was -2%.
Then `COc1ccc(NC(=O)C2C3CCC(O3)C2C(=O)O)cc1OC` (stereo not drawn), with -25.3%; and `C/C(=N\NS(=O)(=O)c1ccc(Cl)cc1)c1ccc(NC(=O)c2ccco2)cc1`, with -14%.
As to `COCCCNC(=S)N1CCN(c2nc(-c3cccc(OC)c3)cs2)CC1`, the inhibition was -8.2%.
With `CCCOc1ccc(-c2c(C(=O)N/N=C/c3ccco3)nnn2-c2nonc2N)cc1`, the inhibition is -21.8%.
Consider `Cc1ccc(CC(=O)Nc2cccc(C#N)c2)cc1`, for which the inhibition is -4.9%.
The value for `Cc1ccc(NC(=O)CN(C)C(=O)COC(=O)c2nccnc2N)cc1` was -12.4%.
